The list is not random: actives were taken first. Their share in the collection is about 4.7%.
D1 antagonist: blocks dopamine activation of the human D1 receptor. 360,000 tested, 3.2% active. activity change, negative = inhibition, % at 10 µM. AID 504652. HEK293 TREx D1 cells, calcium flux, dopamine EC80; active compounds read low. P21728; in the data active = activity change below about -30%; note: % is set by controls: 0 for no effect and ±100 for the full control effect
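Allosteric or orthosteric antagonism assessed as attenuation of the calcium response to EC80 dopamine, added 180 s after compound, in induced HEK293 Trex D1 cells loaded with no-wash calcium dye.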
TRHR ag: activates the human TRH receptor; activation, % at 2 µM; TRHR cells, calcium flux fluo-8, FDSS agonist mode; 360,000 tested, 0.18% active; P34981; note: 0% is about no effect
Target sequence (P34981 whole entry, looked up): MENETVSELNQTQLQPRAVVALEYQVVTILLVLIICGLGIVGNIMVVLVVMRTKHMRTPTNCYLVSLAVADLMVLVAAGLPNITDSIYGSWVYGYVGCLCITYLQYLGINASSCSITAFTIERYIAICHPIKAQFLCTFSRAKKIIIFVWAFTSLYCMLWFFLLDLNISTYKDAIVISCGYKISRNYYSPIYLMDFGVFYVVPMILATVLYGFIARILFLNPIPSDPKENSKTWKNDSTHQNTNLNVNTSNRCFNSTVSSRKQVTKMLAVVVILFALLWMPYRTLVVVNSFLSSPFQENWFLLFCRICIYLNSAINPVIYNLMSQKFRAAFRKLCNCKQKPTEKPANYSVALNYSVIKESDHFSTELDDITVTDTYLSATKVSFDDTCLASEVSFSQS
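Read-out: compound-evoked intracellular calcium rise in TRHR cells, fluo-8 dye, kinetic FDSS fluorescence at 1 s/cycle following a 10-cycle baseline. Cells cultured overnight before dye loading (30 min–1.5 h, RT).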
D1 PAM: enhances dopamine response at the human D1 receptor. P21728. HEK293 TREx D1 cells, calcium flux, dopamine EC20 potentiation. potentiation, % at 10 µM. 360,000 tested, 0.036% active. AID 504651; in the data active = potentiation above about 30%; note: 0% is about no effect
TRHR PAM: allosterically enhances the human TRH receptor; P34981; TRHR cells, fluo-8 calcium fluorescence, EC20 TRH enhancement; enhancement, % at 2 µM; 360,000 tested, 0.66% active; AID 493056; in the data active = enhancement above about 30%; note: 0% is about no effect
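TRHR-expressing cells loaded with fluo-8 calcium dye were read kinetically (ex 480/em 530) during compound addition, then stimulated with an EC20 of TRH (10 nM final). Enhancement of the Gq-mediated intracellular calcium response was scored.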
D1 ag: agonists of human D1 dopamine receptor; P21728; HEK293 T-REx D1 cells, calcium flux, agonist mode; activation, % at 2 µM; 360,000 tested, 1% active; AID 504660; note: 0% is about no effect
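Tetracycline-induced HEK293 TREx D1 cells, force-coupled to calcium signalling, were dye-loaded with a no-wash calcium kit. Compound was pin-added after a 10 s baseline. Fluorescence was read kinetically at 1 cycle/s for 180 s, with calcium rises flagged as agonism.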
* = called active by the depositor. Cut-off read from the data, not from the text of the source, unless noted: active = activation above about 30%; inactive = the rest.

What do the screens show for `CC(C)(C)NC(=O)CSc1nc(-c2ccc(F)cc2)cs1`?
D1 antagonist: 3; TRHR ag: -2; D1 PAM: 0; TRHR PAM: -2; D1 ag: 2

Results for CCN1Cc2c(/C=C/c3ccccc3)nc3ccc(OC)cc3c2N(c2cccc(Cl)c2)C1 ?
D1 antagonist: -63*; TRHR ag: 5; D1 PAM: -13; TRHR PAM: -4; D1 ag: 6

Results for COc1ccc(CCNC(=O)c2cc(-c3ccc(C)cc3)nc3n[nH]c(-c4ccccc4)c23)cc1OC ?
D1 antagonist: 9; TRHR ag: 0; D1 PAM: 1; TRHR PAM: 48*; D1 ag: 3

How did COC(=O)c1ccccc1NC(=O)Cn1c(=O)n(-c2cccc(OC)c2)c(=O)c2c(C)c(C(=O)N(C)C)sc21 do in these assays?
D1 antagonist: -35*; TRHR ag: 0; D1 PAM: -3; TRHR PAM: 2; D1 ag: 19

Results for COC(=O)c1cc(-c2ccccc2)n[nH]1 ?
D1 antagonist: -7; TRHR ag: 0; D1 PAM: 9; TRHR PAM: 2; D1 ag: 2

Results for Cn1cccc1/C=C(\C#N)C(N)=S ?
D1 antagonist: 17; TRHR ag: 1; D1 PAM: -1; TRHR PAM: 0; D1 ag: 1

How did COc1ccccc1Oc1ccc(N2CC(C(=O)OCC(=O)c3ccccc3)CC2=O)cc1 (stereo unspecified) do in these assays?
D1 antagonist: -30*; TRHR ag: 1; D1 PAM: -13; TRHR PAM: 8; D1 ag: 5

How did Cc1ccc(/C=C/C(=O)Nc2ccc([N+](=O)[O-])cc2)o1 do in these assays?
D1 antagonist: -46*; TRHR ag: -1; D1 PAM: -4; TRHR PAM: -2; D1 ag: 20

What do the screens show for `N#Cc1ccc(-c2cccs2)nc1SCC(=O)Nc1cccc(C(F)(F)F)c1`?
D1 antagonist: 6; TRHR ag: 1; D1 PAM: 0; TRHR PAM: 1; D1 ag: 4

Results for CCN(CC)CCn1c(SCC(=O)Nc2ccc3c(c2)CCC3)nc2ccccc2c1=O ?
D1 antagonist: -32*; TRHR ag: 0; D1 PAM: -4; TRHR PAM: -4; D1 ag: 2

Results for Cc1ccccc1NC(=O)Nc1cccs1 ?
D1 antagonist: -36*; TRHR ag: 1; D1 PAM: -4; TRHR PAM: 0; D1 ag: 12

What do the screens show for `CSc1ccccc1OCc1cc(C(=O)NC2CCOC2)no1` (stereo unspecified)?
D1 antagonist: -14; TRHR ag: 0; D1 PAM: -8; TRHR PAM: 5; D1 ag: 1

What do the screens show for `C#CCNC(=O)/C=C/c1ccc(C)cc1`?
D1 antagonist: -1; TRHR ag: -1; D1 PAM: -3; TRHR PAM: 1; D1 ag: -3

How did S=C(Nc1ccccc1Cl)N1CCN(c2ccccn2)CC1 do in these assays?
D1 antagonist: -32*; TRHR ag: 0; D1 PAM: -6; TRHR PAM: -9; D1 ag: 2

How did COc1cccc(-c2c(C(=O)N/N=C(\C)c3cccs3)nnn2-c2nonc2N)c1 do in these assays?
D1 antagonist: 22; TRHR ag: -2; D1 PAM: 0; TRHR PAM: 7; D1 ag: 216*

How did Cc1ccc(Nc2c(-c3cccs3)nc3nc(C)cc(C)n23)cc1 do in these assays?
D1 antagonist: 27; TRHR ag: -1; D1 PAM: 5; TRHR PAM: -3; D1 ag: 0

How did c1ccc2c(c1)nc1n2C2(N3CCOCC3)CCCC2C1N1CCOCC1 (stereo unspecified) do in these assays?
D1 antagonist: 0; TRHR ag: 15; D1 PAM: 2; TRHR PAM: 5; D1 ag: 47*

Results for FC(F)Oc1ccc(NC(=S)N2CCc3ccccc32)cc1 ?
D1 antagonist: -4; TRHR ag: 0; D1 PAM: -3; TRHR PAM: 5; D1 ag: 4

What do the screens show for `COc1ccc(CCC(=O)Nc2cccc(Cl)c2)cc1`?
D1 antagonist: -45*; TRHR ag: 0; D1 PAM: -8; TRHR PAM: 3; D1 ag: 11

What do the screens show for `COc1cc(OC)c(NS(=O)(=O)c2ccc3c(c2)NC(=O)CCS3)cc1Cl`?
D1 antagonist: -38*; TRHR ag: -1; D1 PAM: 2; TRHR PAM: 8; D1 ag: 15

Results for O=C1C=C(NC(=O)Nc2ccc(Cl)c(Cl)c2)CCC1 ?
D1 antagonist: -54*; TRHR ag: 1; D1 PAM: -9; TRHR PAM: -7; D1 ag: 13

How did Cc1[nH]c2ccccc2c1NC(=O)CN1CCN(c2cccc(C(F)(F)F)c2)CC1 do in these assays?
D1 antagonist: 4; TRHR ag: 1; D1 PAM: -2; TRHR PAM: 10; D1 ag: 7

What do the screens show for `CC(C)OCCCNC(=O)CN1C(=O)CSc2ccc(S(=O)(=O)N3CCOCC3)cc21`?
D1 antagonist: -8; TRHR ag: 0; D1 PAM: 0; TRHR PAM: 1; D1 ag: -2

Results for COc1ccc(OC)c(NC(=O)COc2coc(CN3CCc4ccccc43)cc2=O)c1 ?
D1 antagonist: -36*; TRHR ag: -1; D1 PAM: -10; TRHR PAM: 4; D1 ag: 7

How did O=C(Nc1ccc(Br)cc1F)c1ccc2nsnc2c1 do in these assays?
D1 antagonist: -33*; TRHR ag: 1; D1 PAM: -4; TRHR PAM: 2; D1 ag: 4

Results for O=C(NCc1ccco1)c1ccc(S(=O)(=O)N2CCCc3ccccc32)cc1 ?
D1 antagonist: -32*; TRHR ag: 1; D1 PAM: -4; TRHR PAM: -3; D1 ag: 15

What do the screens show for `Cc1ccc(CNC(=O)Cc2coc3cc(C)cc(C)c23)cc1`?
D1 antagonist: -22; TRHR ag: -1; D1 PAM: -1; TRHR PAM: 6; D1 ag: 6

Results for COc1ccc(-c2c3c(nc4sc(C(=O)Nc5cccc(OC)c5)c(N)c24)CC(C)(C)CC3=O)cc1 ?
D1 antagonist: 3; TRHR ag: 0; D1 PAM: -2; TRHR PAM: -1; D1 ag: 4

What do the screens show for `O=C(CCc1nnc2ccc(NCc3ccc(F)cc3)nn12)NC1CCCC1`?
D1 antagonist: -16; TRHR ag: 1; D1 PAM: -9; TRHR PAM: -3; D1 ag: 3

Screens deposited in PubChem BioAssay by National Center for Advancing Translational Sciences (NCATS).
